For 17 compounds, composite z-score and z-score results are on record in PubChem BioAssay.

The subject of assay [1] is Human papillomavirus type 1a protein E7 (residues 44-93). In words: small molecules binding HPV E7 44-93 – biochemical, small-molecule microarray, residues 44-93, 635 nm fluorescence, primary screen (AID 1108).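 Also: E7 fragment applied at 1 µg/mL in TBST for 1 h at 4 C; score combines spot fluorescence with its signal to noise ratio.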 Conditions: fluorescence 635 nm, higher = more signal.
Assay [2] can be described thus: hepatitis C replication reporter changes, two-sided – Huh7 cells, luciferase reporter, HCV replication inhibitor project, primary screen (AID 1109).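 Also: huh7 hepatoma cells harbouring a luciferase neomycin HCV replicon reporter; luciferase luminescence as measure of HCV replicon replication; test concentration not given here.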 The note with it: Huh7 HCV replicon luciferase reporter, 48 h; higher = more signal. (In general: Reporter assays use an easily measured gene product as a stand-in for the process of interest.)
Assay [3] deals with Left-right determination factor 2 (Homo sapiens) (UniProt O00292). In words: small molecules binding LEFTY2 protein – biochemical, small-molecule microarray, 635 nm fluorescence scan, primary screen (AID 1110). The note with it: higher = more signal.
Chain of Left-right determination factor 2 (Homo sapiens) (O00292 whole entry, looked up): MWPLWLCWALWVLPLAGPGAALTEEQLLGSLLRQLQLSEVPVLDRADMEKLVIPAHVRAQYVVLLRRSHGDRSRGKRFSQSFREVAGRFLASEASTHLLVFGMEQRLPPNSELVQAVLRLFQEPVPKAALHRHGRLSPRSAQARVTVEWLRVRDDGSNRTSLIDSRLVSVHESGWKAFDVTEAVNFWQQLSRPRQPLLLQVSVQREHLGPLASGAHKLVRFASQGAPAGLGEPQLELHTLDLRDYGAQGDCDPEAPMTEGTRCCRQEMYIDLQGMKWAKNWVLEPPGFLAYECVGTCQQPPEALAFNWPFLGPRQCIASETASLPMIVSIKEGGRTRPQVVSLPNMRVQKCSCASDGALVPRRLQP
The target of assay [4] is Calmodulin-1 (Homo sapiens) (UniProt P0DP23). In words: small molecules binding calmodulin-1 with EGTA – biochemical, small-molecule microarray, Cy5-labelled CALM1, profiling panel (AID 1111).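 Also: labelled calmodulin applied in Tris saline Tween buffer holding calcium plus EGTA and DTT.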 The note with it: Cy5-CALM1 binding fluorescence, higher = more signal.
The target is the same in assay [5]. In words: small molecules binding Ca-loaded calmodulin-1 – biochemical, small-molecule microarray, Cy5-labelled CALM1, plus calcium, artefact control for SMM control-protein annotation, profiling panel (AID 1112).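 Also: score merges spot fluorescence with signal to noise from triplicate slides.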 Conditions: Cy5-CALM1 binding fluorescence, higher = more signal.
Assay [6] in a line: probe aWnt5a binding to arrayed compounds – biochemical, biotinylated probe, 635/667 nm fluorescence, primary screen (AID 1113).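 Also: score merges 667 nm fluorescence intensity with signal-to-noise per printed feature.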 Conditions: small-molecule microarray, higher = more signal.
Assay [7] can be described thus: probe aShh binding to arrayed compounds – biochemical, biotinylated probe, 635/667 nm fluorescence, primary screen (AID 1114).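 Also: probe is biotin-labelled aShh protein from a stem cell growth factor screen; measures binding of labelled protein to compounds printed on the slide; score merges feature fluorescence at 667 nm with signal-to-noise.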 The note with it: small-molecule microarray, higher = more signal.
Assay [8] in a line: probe aNog binding to arrayed compounds – biochemical, biotinylated probe, 635/667 nm fluorescence, primary screen (AID 1115).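 Also: probe is biotinylated aNog protein used at 0.15 µg/mL for 1 h at 4 C; z-score combines 667 nm fluorescence of each spot with its signal to noise.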 Conditions: small-molecule microarray, higher = more signal.
Assay [9] concerns the target Torsin-1A-interacting protein 1 (Homo sapiens) (UniProt Q5JTV8). In words: compound microarray binding of lysate hLAP1 – cell lysate, small-molecule microarray, COS7 lysate, 635/667 nm fluorescence, primary screen (AID 1116). Conditions: 635 nm fluorescence, higher = more signal.
The target of assay [10] is Alpha-bungarotoxin (Bungarus multicinctus) (UniProt P60615). In words: compounds binding labelled alpha-BTX control protein – biochemical, small-molecule microarray, Alexa647 label, 635/667 nm fluorescence, artefact control for SMM control protein annotation, profiling panel (AID 1117). Conditions: alpha-BTX-A647 binding fluorescence, higher = more signal.
Chain of Alpha-bungarotoxin (Bungarus multicinctus) (P60615 whole entry, looked up): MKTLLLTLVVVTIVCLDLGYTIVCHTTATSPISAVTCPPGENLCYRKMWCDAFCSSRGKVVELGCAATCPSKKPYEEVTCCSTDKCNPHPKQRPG

Chain of Torsin-1A-interacting protein 1 (Homo sapiens) (Q5JTV8 whole entry, looked up): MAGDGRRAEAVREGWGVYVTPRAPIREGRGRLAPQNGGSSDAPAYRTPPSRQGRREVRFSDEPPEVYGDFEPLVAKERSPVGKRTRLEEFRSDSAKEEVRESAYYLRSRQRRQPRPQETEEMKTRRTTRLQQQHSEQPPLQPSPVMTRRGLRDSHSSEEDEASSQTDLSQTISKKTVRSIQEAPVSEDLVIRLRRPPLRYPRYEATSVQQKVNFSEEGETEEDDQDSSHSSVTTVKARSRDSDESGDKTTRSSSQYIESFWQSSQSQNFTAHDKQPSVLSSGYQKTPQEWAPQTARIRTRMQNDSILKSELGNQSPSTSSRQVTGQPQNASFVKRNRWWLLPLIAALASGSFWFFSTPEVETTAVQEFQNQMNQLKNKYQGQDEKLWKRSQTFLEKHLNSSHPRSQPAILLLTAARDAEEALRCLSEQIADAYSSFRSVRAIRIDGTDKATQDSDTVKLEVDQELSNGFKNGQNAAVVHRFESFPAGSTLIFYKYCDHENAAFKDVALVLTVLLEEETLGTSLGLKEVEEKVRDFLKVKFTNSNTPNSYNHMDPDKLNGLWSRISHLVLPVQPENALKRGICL

Take `COC(=O)C1=CC(CCCO)=CC(c2ccc(CN3CCCC3)cc2)N(Cc2cccc(OC(F)(F)F)c2)C=C1C(=O)OC` (stereo not given): the composite z-score is 1.38 in assay [1]; 0.0706 in assay [3]; 2.08 in assay [4]; 0.695 in assay [5]; -0.172 in assay [6]; -0.0953 in assay [7]. Also, the composite z-score in [8] stood at 0.947; in assay [9], 2.1; in assay [10] it was 1.89. The z-score in assay [2] was -1.18.
Turning to `COC(=O)[C@@H]1N=C(c2ccc(OCCCO)cc2)O[C@@H]1C`, the composite z-score in assay [1] is 0.783; in assay [3], 0.309; in assay [4], -0.226; in assay [5], -1.2; in assay [6] it was -0.148; in assay [7], 0.233. The figures for the composite z-score in [8], in [9] and in assay [10] were -0.356, 1.71 and -0.294, respectively. The compound also showed a z-score in assay [2] of 2.62.
Consider `CC(C)C(O)C1C=CC2C(=O)N(c3ccccc3)C(=O)C2N1Nc1ccccc1` (stereo not given), for which the composite z-score was 1.5 in [1]; 0.138 in assay [3]; 1.71 in assay [4]; 0.325 in assay [5]; 0.0324 in assay [6]; -0.156 in [7]. For the same compound, the figures for the composite z-score in assay [8], in assay [9] and in assay [10] were 1.32, 1.1 and 1.23, respectively. Moreover, the z-score in [2] was -0.831.
On to `C=CCC(OC(C)=O)[C@@H]1[C@@H](N(Cc2ccc(-c3ccccc3)cc2)C(=O)c2ccc(-c3ccccc3)cc2)c2cc(OCCCO)ccc2N1C(=O)c1ccc2ccccc2c1` (stereo not given in full), for which the composite z-score in assay [1] was 0.508; in assay [3], -0.0379; in assay [4] it was 0.493; in assay [5], 0.839; in assay [6], -0.11; in assay [7] it was 0.0141. Further, the values for the composite z-score in assay [8], in assay [9] and in assay [10] were -0.284, 0.0403 and -0.116, respectively. The z-score in assay [2] was -0.415.
As for `C=CCNC(=O)[C@@H]1[C@H]2C(=O)O[C@H](c3ccccc3)[C@H](c3ccccc3)N2[C@H](c2ccccc2OCCO)[C@@]12C(=O)Nc1ccc(C#CCC(C(=O)OC)C(=O)OC)cc12`, the composite z-score in assay [1] is 0.562; in [3], -0.034; in assay [4] it was 0.138; in assay [5], -0.147; in assay [6], -0.0258; in [7], -0.147. Also, the composite z-score is -0.303 in assay [8], 0.458 in [9] and 0.894 in assay [10]. In assay [2], the z-score is -3.28.
In the case of `CC1CC/C=C\[C@H]2OC34C=CCN(C(C)(C)C)C(=O)[C@H]3N(CCCCCO)C(=O)[C@@H]4C2C(=O)O1` (stereo not given in full), the composite z-score in [1] was -1.33; in [3] it was -0.464; in assay [4] it was -0.835; in assay [5] it was -0.517; in assay [6], -0.199; in [7] it was -0.283. For the same compound, the composite z-score in [8] was -0.0105; in [9], -0.348; in assay [10] it was -1.25. Moreover, the z-score in assay [2] was 0.095.
As for `COC(=O)[C@@]1(Cc2ccc(OC)cc2)[C@H]2c3cc(C(=O)N(C)C)n(Cc4ccc(C)o4)c3C[C@H]2CN1C(=O)c1ccccc1`, the composite z-score in [1] was 1.42; in assay [3], -0.466; in [4], 0.372; in [5] it was -0.223; in assay [6], 0.091; in assay [7], 0.596. Moreover, the results for the composite z-score in assay [8], in [9] and in assay [10] were 0.243, 1.27 and 0.41, respectively. The z-score in assay [2] was -2.04.
Turning to `CO[C@H]1O[C@H](CO)[C@@H](OC(=O)CCc2ccccc2)[C@@H]2OC(=O)[C@@H](Cc3ccccc3)C/C=C/C[C@H](Cc3ccccc3)C(=O)O[C@@H]12`, the composite z-score in assay [1] was 1.3; in assay [3], 0.0673; in assay [4], 0.485; in [5], 0.0529; in assay [6], -0.0802; in assay [7] it was 0.772. Further, the composite z-score in assay [8] is 0.156; in [9], -0.161; in assay [10], 1.29. In assay [2], the z-score is -1.97.
In the case of `CC(C)[Si](C#CCCCC#N)(O[C@H](c1ccccc1)c1cn(Cc2ccccc2)nn1)C(C)C`, the composite z-score in assay [1] was 0.157; in [3], -0.0465; in assay [4], -0.321; in assay [5], -0.458; in [6] it was -0.252; in assay [7] it was 0.0469. In addition, the composite z-score in [8] is 0.111; in assay [9] it was 0.439; in assay [10], -0.199. For the same compound, the z-score in assay [2] is -0.147.
On to `Cc1ccccc1C(O)C1C=CC2C(=O)NC(=O)C2N1Nc1ccccn1` (stereo not given), for which the composite z-score was -0.439 in assay [1]; 0.263 in assay [3]; -0.285 in assay [4]; -0.206 in [5]; -0.221 in assay [6]; -0.349 in assay [7]. Besides, the values for the composite z-score in [8], in assay [9] and in [10] were -0.0682, 0.692 and 0.173, respectively. The z-score in [2] was 0.331.
Take `C=C(/C(=C/C[C@H](OC(C)=O)c1ccc(CO)o1)c1cnc2ccccc2c1)C(C)C`: the composite z-score in [1] was 1.43; in assay [3] it was 0.552; in assay [4] it was 1.4; in assay [5] it was -0.24; in assay [6], -0.0643; in assay [7] it was 0.149. The values for the composite z-score in assay [8], in [9] and in assay [10] were 0.33, 1.07 and 2.15, respectively. For the same compound, in assay [2], the z-score was -2.23.
Consider `COC(=O)C/C=C/C[C@]1(O)C(=O)N(C)c2ccccc21`, for which the composite z-score in assay [1] was 0.0938; in assay [3], 0.704; in [4], -1.34; in assay [5], -0.895; in assay [6], -0.122; in assay [7], -0.243. For the same compound, the composite z-score in assay [8] was -0.252; in [9] it was 0.194; in [10], 0.766. In [2], this compound had a z-score of 0.027.
With `CC[C@@H]1O[Si](C(C)C)(C(C)C)c2c1cc(-c1cc(C)c(OC)c(C)c1)nc2-c1ccc(Oc2ccccc2)cc1`, the composite z-score in assay [1] is -0.871; in assay [3], -0.389; in assay [4], -0.162; in assay [5], 0.0543; in assay [6] it was -0.117; in [7] it was -0.299. In addition, the composite z-score is -0.103 in [8], -0.386 in assay [9] and 0.0748 in assay [10]. The z-score in assay [2] was -0.748.
Consider `Cc1ccc(N2C(=O)c3ccccc3[C@@H](C(=O)NCCCN(C)C)[C@@H]2c2ccc(CO)cc2)nc1`, for which the composite z-score in assay [1] is -0.48; in assay [3], -0.14; in assay [4], -0.571; in [5] it was -0.382; in [6] it was -0.22; in assay [7], -0.452. Also, the composite z-score was -0.577 in [8], 1.29 in assay [9] and 0.14 in assay [10]. In addition, the z-score in [2] was 0.234.
Turning to `COCCOC(=O)N1C(=O)[C@@]2(c3cc(C#CC4=CCCCC4)ccc31)[C@H](c1ccccc1OCCO)N1[C@H](c3ccccc3)[C@H](c3ccccc3)OC(=O)[C@H]1[C@@H]2C(=O)NC[C@H](O)c1ccccc1`, the composite z-score amounted to 1.4 in assay [1]; 0.869 in assay [3]; 1.04 in [4]; 0.213 in [5]; 0.0839 in assay [6]; 0.0081 in assay [7]. The composite z-score in assay [8] is -0.939; in assay [9], 0.978; in [10] it was 1.64. In assay [2], the z-score is -3.19.
`Cc1ccc(F)cc1S(=O)(=O)N[C@@H]1CCN(Cc2ccc(Br)cc2)C1`: the composite z-score in [1] was -1.51; in assay [3], 0.681; in [4] it was -1.03; in assay [5], -0.806; in assay [6], -0.126; in assay [7] it was -0.214. The results for the composite z-score in assay [8], in [9] and in [10] were -0.252, 0.418 and 0.322, respectively. Moreover, in [2], the z-score is -1.5.
For `COCCCNC(=O)[C@@]1(Sc2ccc(C)cc2)CC(=O)N(C2Cc3ccccc3C2)[C@@H]1c1ccc(CO)cc1`, the composite z-score in [1] was 0.52; in [3], -1.15; in [4], -0.176; in assay [5], -0.0232; in [6] it was -0.227; in assay [7], -0.2. The composite z-score was 0.551 in assay [8], 0.423 in [9] and -0.715 in assay [10]. Further, the z-score in assay [2] was -0.849.
